NPSR antagonist: qHTS Assay for Antagonists of the Neuropeptide S Receptor: cAMP Signal Transduction | Potency, µM (series often up to 38.3 µM), for the others: at the highest dose activity change, negative = inhibition, hits mostly inhibitors | CHO-NPSR cells, cAMP TR-FRET, antagonist mode | Q6W5P4 | actives 1% (n = 220,000); also: nearly all actives have a fitted effect of over 50% in size
Target sequence (Q6W5P4 whole entry, looked up): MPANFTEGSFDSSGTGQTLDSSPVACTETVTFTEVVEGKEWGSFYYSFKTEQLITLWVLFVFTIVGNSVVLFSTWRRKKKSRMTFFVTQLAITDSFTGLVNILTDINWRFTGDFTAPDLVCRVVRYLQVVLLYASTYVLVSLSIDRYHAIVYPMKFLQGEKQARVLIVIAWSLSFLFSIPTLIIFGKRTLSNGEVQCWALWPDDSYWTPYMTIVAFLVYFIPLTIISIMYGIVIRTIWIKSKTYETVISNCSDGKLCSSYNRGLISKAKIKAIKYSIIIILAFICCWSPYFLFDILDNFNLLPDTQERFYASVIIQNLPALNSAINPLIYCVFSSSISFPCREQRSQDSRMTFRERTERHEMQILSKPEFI
Tau FP inhib: qHTS for Inhibitors of Tau Fibril Formation, Fluorescence Polarization; K18 P301L tau heparin fibrillization, Alexa594 FP, 6 h; actives 0.39% (n = 280,000); Potency, µM (titrated, usually from 57.7 µM), for the others: at the highest dose activity, negative = inhibition, usual class: inhibitors; Microtubule-associated protein tau (Homo sapiens), P10636; also: nearly all actives have a fitted effect of over 55% in size
Target sequence (P10636 561-689 P618L limits assumed): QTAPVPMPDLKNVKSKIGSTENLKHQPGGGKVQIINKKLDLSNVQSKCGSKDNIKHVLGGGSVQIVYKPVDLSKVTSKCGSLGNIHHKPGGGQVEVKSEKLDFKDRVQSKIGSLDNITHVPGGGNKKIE
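Compound effects on tau fibrillization are measured by Alexa 594 fluorescence polarization (ex 555, em 632 nm). K18 P301L tau is used at 15 uM with 0.24 uM labeled tracer, and 20 uM heparin induces aggregation over 6 hr at 37 C.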
ALDH1A1 inh: qHTS Assay for Inhibitors of Aldehyde Dehydrogenase 1 (ALDH1A1); Aldehyde dehydrogenase 1A1 (Homo sapiens), P00352; Purified ALDH1A1, NADH fluorescence, propionaldehyde substrate; Potency, µM (top dose mostly 75.3 µM), inactives show top-dose activity, negative = inhibition, actives largely listed as inhibitors; actives 7.3% (n = 220,000); AID 1030, 2008; active = well fitted inhibition curve with a large enough effect, not every such curve was filed as active; inconclusive = small, poorly fitted or top-dose-only effect, or another doubt; inactive = no such curve, though single readings can be large or run the other way;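 also: plate controls were no enzyme wells and a reference inhibitor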
HPGD block: qHTS Assay for Inhibitors of HPGD (15-Hydroxyprostaglandin Dehydrogenase) | 15-hydroxyprostaglandin dehydrogenase [NAD(+)] (Homo sapiens), P15428 | purified HPGD, NADH fluorescence kinetic, PGE2 substrate | Potency, µM, without a hit: top-dose activity change, negative = inhibition, most hits filed as inhibitors | actives 4.3% (n = 150,000) | AID 894, 2007; active = well fitted inhibition curve with a large enough effect, not every such curve was filed as active; inconclusive = small, poorly fitted or top-dose-only effect, or another doubt; inactive = no such curve, though single readings can be large or run the other way
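20 nM HPGD preincubated 15 min at room temperature with compound in 50 mM Tris-HCl pH 8, 0.01% Tween 20. Started with 1 mM NAD+ and 30 uM prostaglandin E2; NADH fluorescence (360/450 nm) read 5 times over 30-s intervals, last minus first.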
Tau fibril ThT: qHTS for Inhibitors of Tau Fibril Formation, Thioflavin T Binding; Microtubule-associated protein tau (Homo sapiens), P10636; recombinant tau K18 P301L, heparin-induced fibrillization, ThT fluorescence; Potency, µM (doses to about 57.4 µM), for inactives: at the highest dose activity, negative = inhibition, hits mostly inhibitors; actives 2.1% (n = 270,000); AID 1460, 2008; also: nearly all actives have a fitted effect of over 55% in size
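Using a mix of unlabeled (15 uM) and Alexa 594-labeled (0.24 uM) tau K18 P301L, heparin-triggered fibrillization over 6 hr at 37 C was scored by ThT fluorescence.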
Tau fluor counter: Counterscreen qHTS for Inhibitors of Tau Fibril Formation, Fluorescence Polarization; tau K18 P301L (four-repeat tau fragment) Alexa594 fluorescence, heparin fibrillization; Potency, µM (highest dose often 57.7 µM), for inactives: top-dose activity change, negative = decrease; actives 0.93% (n = 280,000); AID 1463, 2008; also: nearly all actives have a fitted effect of over 55% in size
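Human K18 P301L tau (15 uM unlabeled plus 0.24 uM Alexa 594-labeled, final) in 100 mM sodium acetate pH 7 was mixed with compound and 20 uM heparin and incubated 6 hr at 37 C.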
* hit, by the source's call; ? = inconclusive; · = no result given; [ ] = another dose, or the depositor's remark. Compounds with a hit are over-represented: about 9.5% of the library has one in this group of screens. Unless noted, calls follow the shape of the dose curve; as a rule, active = well fitted curve in the direction sought with a large enough effect; inconclusive = small, poorly fitted or top-dose-only effect, or another doubt; inactive = no such curve, though single readings can be large; an effect the other way counts as inactive or inconclusive. Unless noted, % is scaled to controls: 0 for no effect and ±100 for the full control effect; potency is read from the fitted curve at half-maximal effect.

SMILES	NPSR antagonist	Tau FP inhib	ALDH1A1 inh	HPGD block	Tau fibril ThT	Tau fluor counter
CS(=O)(=O)Nc1nnc(SCC(=O)N(c2ccccc2)c2ccccc2)s1	3%	1%	32µM*	-17%	1%	3%
CCCc1cc(C(=O)Nc2nccs2)cs1	-13%[46.1 µM]	-1%	?	10µM*	-5%	-13%
Cc1cc(C)c(NC(=O)CCCn2c(C)c3cnn(-c4ccccc4)c(=O)c3c2C)c(C)c1	·	7%	·	·	-18%	-4%
O=C1c2ccccc2C(=O)N1CCCSc1nc2ccccc2o1	-24%[46.1 µM]	6%	?	20µM*	-14%	-12%
CCC(=O)Nc1ccc(N2CCCCC2)c(C(=O)Nc2ccccc2C)c1	?	2%	?	1%	-9%	-10%
Fc1ccc(Nc2nc3ccccc3s2)cc1	20%	9%	1%	·	0%	-26%
CCN1C(=O)[C@@H]2[C@H]3C(=CC[C@H]2C1=O)C(=O)[C@H]1OC1[C@H]3O (stereo not given in full)	·	?	-4%[13.5 µM]	·	4µM*	-26%[11.6 µM]
CCOC(=O)C1CCCN(C(=O)c2sc3nc(C)nc(N(CC)CC)c3c2C)C1 (stereo not given)	8%[46.1 µM]	6%	3%	14µM*	-7%	0%
CCOC(=O)C1(CCc2ccccc2)CCN(C(=O)c2ccoc2)CC1	15%	-7%	25µM*	·	-13%	-6%
O=C1C2=CC[C@H]3C(=O)N(C4CCCCC4)C(=O)[C@@H]3[C@@H]2[C@H](O)[C@@H]2O[C@H]12	·	?	?	·	?	-15%[11.6 µM]
O=C(O)c1cccc(-n2nnnc2SCc2ccccn2)c1	-1%[46.1 µM]	3%	-12%	?	0%	1%
CCn1c(SCC(=O)C(C)(C)C)nnc1-c1ccccn1	-8%[46.1 µM]	2%	7.1µM*	-15%	-6%	-3%
CC(C)CC(=O)Nc1nnc(SCc2cc(=O)n3ccccc3n2)s1	·	-2%	·	·	-3%	-7%
COc1ccc(N2C(=O)CC(Sc3nc4ccccc4s3)C2=O)cc1 (stereo not given)	-6%	0%	7.9µM*	·	?	-20%
COc1ccccc1C1C(C(=O)c2cc3ccccc3o2)=C(O)C(=O)N1CCN(C)C (stereo not given)	17%[46.1 µM]	-4%	20µM*	-13%	-14%	0%
O=C(C1CCN(C2CC(=O)N(c3ccc(Cl)cc3)C2=O)CC1)N1CCOCC1 (stereo not given)	1%[46.1 µM]	-5%	13µM*	-9%	-13%	-4%
CCN1CCOC(=O)C1CC(=O)Nc1cc(C)ccc1OC (stereo not given)	·	-9%	·	·	?	-11%
COC(=O)CSc1nc(NCC(C)C)nc(N2CCOCC2)n1	-15%[46.1 µM]	5%	11%	5%	-3%	-2%
CS(=O)(=O)c1ccc2nc(NC(=O)c3ccc(S(=O)(=O)NCC4CCCO4)cc3)sc2c1 (stereo not given)	-7%	-15%	-4%	·	-3%	-16%
FC(F)(F)c1ccccc1NC(=S)NN=C1CCCCCC1	-20%	3%	28µM*	·	?	-19%
CCCCNC(=O)c1onc(CSc2ccccc2)c1C(=O)O	-6%[46.1 µM]	-4%	-4%	-19%	-1%	-1%
Cc1ccc(NC(=O)c2cc(=O)c3ccccc3o2)cc1S(=O)(=O)N1CCCCC1	-43%	?	32µM*	·	-16%	?
Cc1ccc(Cl)cc1Nc1nc(-c2sc(NC(=O)c3cccc(Cl)c3)nc2C)cs1	-9%[46.1 µM]	11%	?	-19%	?	?
